Assay results reported in PubChem BioAssay AID1672 (Johns Hopkins Ion Channel Center, 2009).
The campaign covered roughly 310,000 compounds. About 2,600 (0.84%) were called active.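 Rule for the calls: active = fluorescence ratio B-score at or below minus 3 SD of library scores, with starting-brightness B-score within 2 SD (cut at about -4.2 in these data); inactive = the rest.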 Only a selection was taken, and actives are over-represented in it overall.

Target: Inward rectifier potassium channel 2 (Mus musculus) (UniProt P35561)
Assay: inhibitors of mouse Kir2.1 inward-rectifier potassium channel (AID 1672);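 note: channel flux triggered by added potassium and thallium sulfate stimulus; B-score of peak minus minimum fluorescence over baseline after thallium stimulus; more negative B-score means stronger Kir2.1 block with less thallium influx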
Conditions: HEK293-Kir2.1, FluxOR thallium flux fluorescence; at 10 µM; hits give low values

Inward rectifier potassium channel 2 (Mus musculus), sequence (P35561 whole entry, looked up): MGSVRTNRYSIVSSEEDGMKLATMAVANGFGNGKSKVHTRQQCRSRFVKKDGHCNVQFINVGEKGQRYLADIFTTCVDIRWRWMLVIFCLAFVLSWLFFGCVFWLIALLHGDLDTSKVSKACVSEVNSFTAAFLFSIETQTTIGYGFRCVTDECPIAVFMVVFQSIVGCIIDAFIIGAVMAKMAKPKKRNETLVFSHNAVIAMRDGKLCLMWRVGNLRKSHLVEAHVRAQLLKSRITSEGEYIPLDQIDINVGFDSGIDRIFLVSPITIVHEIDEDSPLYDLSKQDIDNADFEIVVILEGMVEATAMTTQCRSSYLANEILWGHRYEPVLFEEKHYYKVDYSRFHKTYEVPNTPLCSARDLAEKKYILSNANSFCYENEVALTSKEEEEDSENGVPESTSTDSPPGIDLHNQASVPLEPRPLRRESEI

Structure (SMILES) | B-score
Cc1nnc(SCC(=O)N2CCOCC2)[nH]c1=O | -0.42 (inactive)
COc1ccc(N2CC(NS(=O)(=O)c3ccc4ccccc4c3)CC2=O)cc1 (stereo not drawn) | 0.13 (inactive)
COc1ccc(NC(=S)NCC2CCN(c3ccc(OC)cc3)C2)cc1 (stereo not drawn) | 1.12 (inactive)
COc1ccccc1C(CNC(=O)c1cccc(NS(=O)(=O)c2ccc(Br)cc2)c1)N(C)C (stereo not drawn) | -1.8 (inactive)
COc1cc(S(=O)(=O)N2CCN=C2c2ccccc2)ccc1Cl | -5.41 (active)
CC(=O)Nc1cccc(C(=O)OCC(=O)NCc2cc(C)c(O)c(C)c2)c1 | -1.5 (inactive)
COc1ccccc1NS(=O)(=O)c1ccc(C(=O)N2CCN(c3ccccc3O)CC2)cc1 | -0.57 (inactive)
COc1ccc(-c2cc(C(=O)N/N=C/c3cccnc3)c3ccccc3n2)c(OC)c1 | 0.47 (inactive)
Cc1cc(OCCN2CCCC2)cc(C(C)C)c1 | -4.28 (active)
COc1ccc(NC(=O)c2cc(-c3ccc(C)cc3)on2)cc1 | 0.92 (inactive)
O=C(Nc1ccccc1N1CCCC1)c1ccc(F)c(S(=O)(=O)N2CCOCC2)c1 | -1.53 (inactive)
Cc1nc(N)[nH]c(=O)c1Oc1cccc(C(F)(F)F)c1 | 0.08 (inactive)
Cc1ccc(S(=O)(=O)N2CCC(C(=O)NCCC3=CCCCC3)CC2)cc1C | 0.61 (inactive)
Cc1noc(C)c1CSCC(=O)Nc1ccc(Br)cc1Cl | 0.74 (inactive)
CCn1c(COc2cccc(OC)c2)nnc1SCC(=O)N1CCOCC1 | 0.86 (inactive)
COc1ccc(Cn2nnc3c(=O)[nH]c(C4CCN(C(=O)c5ccccc5Cl)CC4)nc32)cc1 | 1.59 (inactive)
O=C(Nc1ccccc1)N1CCN(Cc2ccccc2)CC1 | 0.76 (inactive)
Clc1ccc(-c2cc(C3CCNCC3)[nH]n2)c(Cl)c1 | -12.6 (active)
CC(=O)Nc1cccc(C(=O)OCC(=O)Nc2nnc(-c3ccccc3)o2)c1 | -2.17 (inactive)
NC(N)=Nc1nc(-c2ccccc2)c2cc(Cl)ccc2n1 | -10 (active)
CCc1nnc(NS(=O)(=O)c2ccc(NC(=O)c3cccc(OC(F)(F)C(F)F)c3)cc2)s1 | -0.69 (inactive)
CCOc1ccc(C(=O)Nc2cc(Cl)ccc2-n2cncn2)cc1OC | -2.32 (inactive)
Cc1ccc(C(=O)C(C)OC(=O)Cc2n[nH]c(=O)c3ccccc23)cc1C (stereo not drawn) | -0.94 (inactive)
O=C(c1ccc(NS(=O)(=O)c2ccc3[nH]c(=O)[nH]c3c2)cc1)N1CCCCC1 | -0.24 (inactive)
COc1cccc(CN(C)C(=O)CC23CC4CC(CC(C4)C2)C3)c1OC | 0.01 (inactive)

Structure (SMILES) | B-score
O=C(NC1CCCC1)C1CCN(C(=O)Nc2cccc(Cl)c2)CC1 | -1.63 (inactive)
COc1ccccc1OCCNCC(O)COc1cccc2[nH]c3ccccc3c12 (stereo not drawn) | -4.77 (active)
CC(Oc1ccc(F)cc1)C(=O)Nc1ccccc1C(=O)NC1CC1 (stereo not drawn) | -5.66 (active)
CC1CN(CCCOc2ccccc2-c2ccccc2)CC(C)O1 (stereo not drawn) | -4.04 (inactive)
O=C(CSc1nnc(-c2cccnc2)n1Cc1ccco1)c1ccc(Cl)c(Cl)c1 | -0.81 (inactive)
Cc1ccc(OCc2nc3ccccc3n2C)cc1 | -0.43 (inactive)
O=C(c1ccc(Cl)s1)N(Cc1nnc(-c2ccccc2Cl)o1)C1CC1 | 1.76 (inactive)
Cc1cc(C)cc(OCc2nnc(SCC(=O)OC3CCCCC3)o2)c1 | 2.83 (inactive)
CC1CN(C(=O)CCC(=O)NCCCN2CCC(Cc3ccccc3)CC2)c2cc(Cl)ccc2O1 (stereo not drawn) | -9.24 (active)
CCCCOC(=O)CNc1nnc(SCC(=O)OCC)[nH]c1=O | -5.69 (active)
O=C(Nc1cn(-c2ccccc2)nc1-c1ccccc1)c1ccccc1 | 0 (inactive)
COc1ccccc1NC(=O)COC(=O)c1ccccc1SCC(=O)N1CCCC1 | 1.77 (inactive)
CC(C)(C)c1cc2cccnc2n1Cc1ccccc1 | -3.38 (inactive)
COc1ccc(S(=O)(=O)NCC(c2ccc(C)cc2)N2CCN(C)CC2)cc1OC (stereo not drawn) | 1.23 (inactive)
COc1cc(-c2nnc(NC(=O)C3=COCCO3)o2)cc(OC)c1OC | 0.99 (inactive)
COc1ccc(S(=O)(=O)N2CCCCC2)cc1NC(=O)c1cc([N+](=O)[O-])ccc1N1CCOCC1 | -0.55 (inactive)
Cc1cccc(Nc2nc(NCCO)nc(N3CCCC3)n2)c1 | 0.27 (inactive)
c1ccc(CSc2nnc(-c3ccco3)c(-c3ccco3)n2)cc1 | 0.54 (inactive)
Cc1ccc(NC(=O)C2CC(=O)N(c3ccc4c(c3)OCCO4)C2)cc1S(=O)(=O)N1CCCCCC1 (stereo not drawn) | -0.57 (inactive)
CC(=O)OC(C(=O)NC1CCCCC1)c1ccccc1 (stereo not drawn) | -0.67 (inactive)
O=C(Cc1c[nH]c2ccccc12)OCCOC(=O)Cc1c[nH]c2ccccc12 | -7.97 (active)
CCc1ccc(C(=O)NNC(=O)C2CCN(c3ncnc4sc(C)c(C)c34)CC2)cc1 | -1.35 (inactive)
COc1ccc(CCNC2=C(Cl)C(=O)N(Cc3ccccc3)C2=O)cc1OC | -1.89 (inactive)
O=C(NCc1ccccn1)Nc1ccc(Cl)cc1 | 0.46 (inactive)
CC1CCc2[nH]c3ccc(C(=O)N(C)CC(=O)Nc4cccc(F)c4)cc3c2C1 (stereo not drawn) | -0.84 (inactive)

Structure (SMILES) | B-score
O=C(NC1CCN(Cc2ccccc2)CC1)c1c(F)cccc1F | 0.03 (inactive)
COc1c(C=O)c(CCN(C)C(=O)c2ccc(F)cc2)cc2c1OCO2 | -4.35 (active)
Nc1ccc(C(=O)N2CCN(S(=O)(=O)c3ccc(Cl)cc3)CC2)cc1[N+](=O)[O-] | 0.63 (inactive)
CC1=NCCN1S(=O)(=O)c1cccc([N+](=O)[O-])c1 | 0 (inactive)
CC1(C)Oc2ccc3ccc(=O)oc3c2/C(=C/NCCO)C1=O | -0.79 (inactive)
Cc1cc(C)c(-c2csc(NC(=O)CCCc3nc4ccccc4c(=O)[nH]3)n2)c(C)c1 | 0.9 (inactive)
CC(O)C(NS(=O)(=O)c1ccc(Cl)cc1)C(=O)OCc1cc([N+](=O)[O-])cc2c1OCOC2 (stereo not drawn) | -0.06 (inactive)
C=C(C)Cn1c(C)cc(C)c(S(=O)(=O)c2ccccc2C)c1=O | -4.55 (active)
O=C(Nc1cnn(Cc2ccc(Cl)cc2)c1)C1CCCC1 | -1.43 (inactive)
CCc1noc(C)c1C(=O)Oc1ccc(N(C)S(=O)(=O)c2ccc(C)c(C)c2)cc1 | -0.66 (inactive)
CCCc1nc(SCC(=O)Nc2ccc(S(=O)(=O)N(C)C)cc2)c2ccccc2n1 | 0.71 (inactive)
O=Cc1ccc(Oc2cccc(C(F)(F)F)c2)nc1 | 0.35 (inactive)
CC1CC(C)(C)NC(=S)N1CCC(=O)N1CCN(Cc2ccccc2)CC1 (stereo not drawn) | -0.96 (inactive)
Cn1ccsc1=NC(=O)c1cc(S(=O)(=O)N2CCOCC2)ccc1Cl | -1.21 (inactive)
COc1ccc(C(O)(C2CCCCC2)C(CN2CCCC2)c2ccccc2)cc1 (stereo not drawn) | -6.33 (active)
O=C(NC(Cc1ccccc1)C(=O)N1CCCC(C(F)(F)F)C1)c1ccccc1 (stereo not drawn) | -0.03 (inactive)
CC(C)(c1ccccc1)c1ccc(OCCN)cc1 | -6.43 (active)
CCCCN1C(N)=NC[C@@H]1CC1CCCCC1 | -1.04 (inactive)
O=C(NCc1ccncc1)c1ccc(NS(=O)(=O)c2cccc([N+](=O)[O-])c2)cc1 | 0.45 (inactive)
CN(CC(=O)Nc1cccc(F)c1)C(=O)C1=COCCO1 | -0.96 (inactive)
CCOCCCNCc1cc(Br)ccc1OCC | -0.16 (inactive)
CCCCCOc1ccc(CSC2=NCCN2)cc1[N+](=O)[O-] | -0.86 (inactive)
CCOc1cc(C(=O)Nc2ccc(S(=O)(=O)Nc3cnc4ccccc4n3)cc2)cc(OCC)c1OCC | 1.91 (inactive)
O=C(COC(=O)c1ccc(F)cc1)Nc1nc2ccc([N+](=O)[O-])cc2s1 | -0.31 (inactive)
COc1ccc2c(c1)C(C)=CC(C)(C)N2C(=O)CNCc1ccc2c(c1)OCO2 | -6.62 (active)

Structure (SMILES) | B-score
O=C(NCCc1ccco1)C(=O)NCCC1CCCCN1S(=O)(=O)c1ccccc1 (stereo not drawn) | -0.4 (inactive)
COc1ccc(S(=O)(=O)NCc2cccnc2)cc1NC(=O)c1ccc(C)cc1 | -1.69 (inactive)
CN(Cc1nc2ccccc2s1)C(=O)c1ccc(F)cc1 | 1.03 (inactive)
Cc1ccc(C)c(OCCC(=O)OCC(=O)NC(=O)NCc2ccccc2)c1 | -1.35 (inactive)
CCOc1ccc(S(=O)(=O)Nc2cccc(C(=O)NCC3(N4CCCCC4)CCCCC3)c2)cc1 | -0.12 (inactive)
Cc1ccc(NC(=O)CSc2nc(=O)n(CCN(C)C)c3c2CCCC3)c(C)c1 | -0.41 (inactive)
Cc1cc(NC(=O)C(C)SCC(=O)Nc2ccccc2N2CCCCC2)no1 (stereo not drawn) | -4.17 (inactive)
Cc1ccc2nc(N3CCN(C(=O)c4ccco4)CC3)sc2c1 | -0.26 (inactive)
C=CCNC(=O)COc1coc(CN2CCN(Cc3ccccc3)CC2)cc1=O | 0.45 (inactive)
C=CCNC(=S)/N=c1/ccccn1Cc1ccccc1 | -6.6 (active)
COc1cccc(CNCCc2c[nH]c3ccccc23)c1OCc1ccccc1F | -12 (active)
CC1CN(C(=O)CCC(=O)NCc2cccnc2)c2ccccc2O1 (stereo not drawn) | -0.67 (inactive)
CCn1cc(CCC(=O)NCc2ccc(F)cc2)c2ccccc21 | -6.18 (active)
CCc1nc(SCC(=O)NNC(=O)c2ccc(C)cc2)c2ccccc2n1 | -1.13 (inactive)
CN(C(=O)c1cc2c(=O)n3ccccc3nc2s1)C1CCCCC1 | -0.51 (inactive)
CC1=C/C(=N\OS(=O)(=O)c2ccccc2)C=CC1=O | -8.49 (active)
COc1ccc(C(CNCC(=O)Nc2ccccc2F)N(C)C)cc1 (stereo not drawn) | -0.53 (inactive)
FC(F)(F)c1ccc2c3n(nc2c1)CCN=C3c1ccc(Cl)cc1 | 0.62 (inactive)
CCC(Cc1ccccc1)NS(=O)(=O)c1ccc2c(c1)NC(=O)CS2 (stereo not drawn) | -7.18 (active)
CCCCN(C(=O)c1ccc(C)o1)c1c(N)n(CCCC)c(=O)[nH]c1=O | 1.81 (inactive)
Cc1nnnn1/C(=C\c1ccccc1)C(=O)OCC(=O)N1CC2(C)CC1CC(C)(C)C2 (stereo not drawn) | -4.63 (active)
Cc1ccc(-c2csc(NC(=O)C3=COCCO3)n2)cc1C | 0.03 (inactive)
CC(=O)N(C1=C(Cl)C(=O)c2ccccc2C1=O)c1ccc(C(=O)O)cc1 | -11 (active)
